Test results: publication PMC5540273 (PLoS ONE, 2017)

Each compound was assayed on MAP4K5. Settings: concentration: 1 μM,replicates: in singlicate; n = 1.
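Note: KINOMEscan kinase panel screen.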

Structure (SMILES) | %Inh [%]
Cl.Cl.Nc1nc(-c2ccc3c(N)n[nH]c3c2)cc(N2CCCC(NC(=O)c3ccccc3)C2)n1 (stereo not drawn) [GSK2286775] | 0
CC(C)Nc1cc(-c2ccc3c(N)n[nH]c3c2)nc(N)n1 [GSK2221681] | 5
COc1ccc(C[C@@H](CN)NC(=O)c2cc(Br)c(-c3ccnc4[nH]ccc34)s2)cc1.Cl.Cl [GSK1389063] | 8
C[C@H]1Oc2cc(cnc2N)-c2c(nn(C)c2C#N)CN(C)C(=O)c2ccc(F)cc21 | 14
Cc1ccc2c(-c3ccncc3)c(-c3ccc(F)cc3)nn2c1.Cl [GW461484] | 0
C=CC(=O)Nc1cc2c(Nc3ccc(F)c(Cl)c3)ncnc2cc1OCCCN1CCOCC1 [GW781483] | 10
CNC(=O)c1ccccc1Sc1ccc2c(/C=C/c3ccccn3)n[nH]c2c1 | 25
C[C@@H](Oc1cc(-c2cnn(C3CCNCC3)c2)cnc1N)c1c(Cl)ccc(F)c1Cl | 90.2
CCN(CC)CCOc1ccc(Nc2ncc3cc(-c4c(Cl)cccc4Cl)c(=O)n(C)c3n2)cc1 [SB-601273] | 99.6
CN(C)CCOc1ccc(-c2cc(-c3c[nH]nc3-c3ccccn3)ccn2)cc1 [GW835314] | 24
Cl.Oc1cc(-c2nc(-c3ccccc3)[nH]c2-c2ccncc2)ccc1Cl [SB-386023] | 4
CC(C)N1C(=O)Cc2cc(Nc3ncc(C(F)(F)F)c(NCc4cccc(S(C)(=O)=O)c4)n3)ccc21 | 10
